Laboratory results reported in PubChem BioAssay (EPA / NIEHS).
Some compounds were tested as several samples or in several runs, with calls that do not always agree. The source made the active and inactive calls. How the source made its calls: active means hit-call score of the fitted dose curve at least 0.9, where 1 is the maximum; inactive means score below 0.9.

read-out: Transforming growth factor beta 1 (TGFb1), TGFB1 (gene 7040); assay: BSK_KF3CT_TGFb1: BioMAP Diversity Plus: KF3CT Assay for Transforming growth factor beta 1 (TGFb1) Biomarker Activity (AID 2283072); settings: primary human keratinocytes with fibroblasts; actives raise or lower the signal
Protocol: BSK_KF3CT is a cell-based, multiplexed-readout assay that uses keratinocytes and foreskin fibroblasts, a human skin primary cell co-culture, with measurements taken at 24 hours after chemical dosing in a 96-well plate.BSK_KF3CT_TGFb1 is an assay component measured in the BSK_KF3CT assay. It measures TGF-b1 antibody related to regulation of gene expression using ELISA technology.Data from the assay component BSK_KF3CT_TGFb1 was analyzed into 1 assay endpoint. This assay endpoint, BSK_KF3CT_TGFb1, was analyzed with bidirectional fitting relative to DMSO as the negative control and baseline of activity. Using a type of binding reporter, gain or loss-of-signal activity can be used to understand changes in the signaling as they relate to the gene TGFB1. Furthermore, this assay endpoint can be referred to as a primary readout, because this assay has produced multiple assay endpoints where this one serves a signaling function. To generalize the intended target to other relatable targets, this assay endpoint is annotated to the growth factor intended target family, where the subfamily is transforming growth factor beta.
The levels of cell surface (or secreted, indicated by the prefix "s") biomarker endpoints were measured by ELISA. Overt cytotoxicity to cells in confluent adherent cultures (all systems other than the BT system) was assessed by measuring total protein levels using sulforhodamine B (SRB) staining in parallel cultures at the time of biomarker measurements, indicated as SRB endpoints. For proliferation assays for adherent cell types, individual cell types are cultured at sub-confluence and relative cell numbers quantified by SRB staining at time points optimized for each system (48 h: 3C and CASM3C systems; 72 h: BT and HDF3CGF systems; 96 h: SAg system). SRB was performed by staining cells with 0.1% SRB after fixation with 10% TCA and reading wells at 560 nm.Viability and proliferation of PBMC (T cells) was quantified by Alamar Blue reduction for the SAg and BT systems. For PBMC viability (referred to as PBMC Cytotoxicity within the assay endpoint names), cells were plated (75,000/well in a 96-well plate) and then chemical samples added for 1 h before addition of activators, SEB and TSST-1 (20 ng/mL final concentration each). Cells were incubated for 90 h. Then, Alamar Blue (20 uL/well) (Invitrogen, Cat DAL1100) was added for 6 h, and the plates were read with a fluorescence microplate reader at 546/580 nm (excitation/emission). For PBMC proliferation, cells were plated and activated as above but incubated for only 16 h prior to addition of Alamar Blue. Plates were read after 6 h.

SMILES | outcome | AC50
O=S(=O)(O)C(F)(F)C(F)(F)C(F)(F)C(F)(F)F | inactive | –
O=NN(c1ccccc1)c1ccccc1 | inactive | –
CCCCCCCCOC(=O)c1ccccc1C(=O)OCCCCCCCC | inactive | –
CCOP(=S)(OCC)SCSC(C)(C)C | inactive | –
C[C@]12CCC(=O)C=C1CC[C@@H]1[C@@H]2CC[C@]2(C)C(=O)CC[C@@H]12 | inactive | –
CCNc1nc(NC(C)C)nc(SC)n1 | inactive | –
CC(C)C(=O)OCC(C)(C)C(OC(=O)C(C)C)C(C)C (stereo not given) | inactive | –
O=C(O)C(F)(F)C(F)(F)C(F)(F)C(F)(F)C(F)(F)C(F)(F)C(F)(F)C(F)(F)F | inactive | –
COc1ccc(O)c(C(C)(C)C)c1 | inactive | –
CO/C=C(/C(=O)OC)c1ccccc1COc1cccc(C(F)(F)F)n1 | – | 5.13 µM (active)
Sc1ccccc1 | inactive | –
Cc1cc2c3c(c1)C(c1ccccc1)=N[C@@H](NC(=O)c1ccncc1)C(=O)N3CC2 | inactive | –
Cc1ccccc1O | inactive | –
CN(C)CCO | inactive | –
O=C(NC(=O)c1c(F)cccc1F)Nc1cc(Cl)c(OC(F)(F)C(F)F)c(Cl)c1 | inactive | –
CCSC(=O)N(CC)C1CCCCC1 | inactive | –
CCC(C)(CC)c1cc(NC(=O)c2c(OC)cccc2OC)on1 | inactive | –
ClC1=C(Cl)[C@]2(Cl)[C@@H]3[C@@H]4C[C@@H]([C@H]5O[C@@H]45)[C@@H]3[C@@]1(Cl)C2(Cl)Cl | inactive | –
NS(=O)(=O)C(F)(F)C(F)(F)C(F)(F)C(F)(F)C(F)(F)C(F)(F)C(F)(F)C(F)(F)F | – | 9.43 µM (active)
Cc1cc(O)ccc1Cl | inactive | –

SMILES | outcome | AC50
COS(=O)(=O)OC | inactive | –
Cc1cccc([N+](=O)[O-])c1 | inactive | –
CC(C)(O)C(=O)Nc1ccc([N+](=O)[O-])c(C(F)(F)F)c1 | inactive | –
Oc1c(Cl)c(Cl)c(Cl)c(Cl)c1Cl | inactive | 15 µM (active)
CC(C)(c1ccccc1)c1ccc(O)cc1 | – | 34.5 µM (active)
O=S(=O)(O)C(F)(F)C(F)(F)C(F)(F)C(F)(F)C(F)(F)C(F)(F)F | inactive | –
Nc1ccc(-c2ccc(N)cc2)cc1 | inactive | –
CCOCCOC(C)=O | inactive | –
ClC1=C(Cl)[C@]2(Cl)[C@@H]3[C@H]4C[C@H]([C@@H]5O[C@H]45)[C@@H]3[C@@]1(Cl)C2(Cl)Cl | inactive | –
ClC(Cl)=C(c1ccc(Cl)cc1)c1ccc(Cl)cc1 | – | 32.6 µM (active)
Cc1ccccc1[N+](=O)[O-] | inactive | –
C1CC2OC2CC1C1CO1 (stereo not given) | inactive | –
O=C(N[C@H]1CN2CCC1CC2)c1cc2ccoc2cn1 | inactive | –
CC(c1ccc(O)cc1)(c1ccc(O)cc1)c1ccc(O)cc1 | – | 11.4 µM (active)
Cc1ccc(O)c(C)c1 | inactive | –
CCCN(CCC)N=O | inactive | –
C[C@]12CCC(=O)C=C1CC[C@@H]1[C@@H]2CC[C@@]2(C)[C@H]1CC[C@]2(C)O | inactive | –
CCCCCCCCCC[N+](C)(C)CCCCCCCCCC | – | 3.03 µM (active)
Oc1ccc(C(c2ccc(O)cc2)(C(F)(F)F)C(F)(F)F)cc1 | – | 23.7 µM (active)
